12-hLO inh – 12-hLO (ALOX12) enzyme inhibition. P18054. purified 12-hLO, xylenol orange hydroperoxide absorbance. Potency, µM (series often up to 57.1 µM), most hits filed as inhibitors. hit rate 0.12% among 150,000. AID 1452; further: nearly all actives have a fitted effect of over 55% in size
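Xylenol orange chromogenic assay: hydroperoxide from 12hLO oxidises Fe(II), giving red-shifted Fe(III)-XO absorbance. Conditions: 150 nM enzyme, 40 uM arachidonic acid, 25 mM Hepes pH 7.0, 0.01% Triton X-100, 30 min, room temperature.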
HPGD inh – inhibitors of human 15-hydroxyprostaglandin dehydrogenase (HPGD); P15428; purified HPGD, NADH fluorescence kinetic, PGE2 substrate; Potency, µM, usual class: inhibitors; hit rate 4.3% among 150,000; AID 894; active means well fitted inhibition curve with a large enough effect, not every such curve was filed as active; inconclusive means small, poorly fitted or top-dose-only effect, or another doubt; inactive means no such curve, though single readings can be large or run the other way
Target sequence (P15428 whole entry, looked up): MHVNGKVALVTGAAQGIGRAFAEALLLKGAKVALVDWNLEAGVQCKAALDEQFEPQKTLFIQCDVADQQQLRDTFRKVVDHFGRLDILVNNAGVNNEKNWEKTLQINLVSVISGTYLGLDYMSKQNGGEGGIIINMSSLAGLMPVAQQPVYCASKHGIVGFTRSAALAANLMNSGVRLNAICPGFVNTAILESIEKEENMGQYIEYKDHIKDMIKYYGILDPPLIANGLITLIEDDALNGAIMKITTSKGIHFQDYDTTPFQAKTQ
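NADH formation kinetics: reaction with 30 uM PGE2 and 1 mM NAD+ (final), 20 nM enzyme, Tris-HCl pH 8 with Tween 20, after 15 min compound preincubation at room temperature. Fluorescence change, last versus first of five reads.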
15-hLO-2 inh – inhibitors of human 15-lipoxygenase 2 (ALOX15B). O15296. AID 881. purified 15hLO-2, xylenol orange hydroperoxide absorbance. Potency, µM (doses to about 57.1 µM), usual class: inhibitors. hit rate 0.56% among 110,000; further: nearly all actives have a fitted effect of over 60% in size
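Purified human 15hLO-2 (50 nM final) preincubated with compounds 15 min at room temperature in 25 mM Hepes pH 7.5, 0.01% Triton X-100, then 45 uM arachidonic acid added for 90 min; hydroperoxide detected via ferrous/xylenol orange, 573/405 nm absorbance ratio.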
IMPase inh – membrane-permeable compound that blocks inositol monophosphatase; inhibition (IP1 accumulation), % at 46.1 µM; P97697; CHO-M1 cells, IP1 accumulation, HTRF TR-FRET ratio; 120,000 tested, under 10 active; active means well fitted curve in the direction sought with a large enough effect in the signal ratio, not every such curve was filed as active; inconclusive means small, poorly fitted or top-dose-only effect, or a change in a side signal; inactive means no such curve, though single readings can be large or run the other way; the % refers to the signal ratio;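 further: cells stimulated with carbachol in lithium chloride buffer; higher means more IMPase inhibition seen as more IP1 and lower FRET ratio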
Target sequence (P97697 whole entry, looked up): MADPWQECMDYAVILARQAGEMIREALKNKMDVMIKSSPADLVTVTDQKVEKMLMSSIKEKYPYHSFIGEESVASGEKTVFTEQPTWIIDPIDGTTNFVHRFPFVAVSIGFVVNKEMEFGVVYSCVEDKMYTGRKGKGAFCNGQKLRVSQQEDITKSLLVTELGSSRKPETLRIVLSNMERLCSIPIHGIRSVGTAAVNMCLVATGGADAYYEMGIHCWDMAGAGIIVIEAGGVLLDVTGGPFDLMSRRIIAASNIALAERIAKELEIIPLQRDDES
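Elevated IP1 in lysates lowers TR-FRET signal (665/620 ratio and 620 channel reported). Cells were CHO-M1, given carbachol (50 uM as added) plus 50mM LiCl, pH 7.4, 30 min, 37C; compounds titrated up to 46 uM; AC50 by Hill equation.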
PNC inhibitor – blocks assembly of the perinucleolar compartment | PC3M PTB-GFP, PNC prevalence imaging, 16 h; stronger effect = lower value | activity change (PNC), negative = inhibition, % at 10 µM | hit rate 3.1% among 140,000;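 active means readout at or below -70, meaning at least 70% loss of cells showing the perinucleolar compartment, a nuclear body marking cancer cells; inconclusive means readout between -30 and a set limit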
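PC3M cells stably expressing PTB-GFP, 750–1000 cells/well, treated 16 h at 37 °C with compound (23 nl of library stock), in duplicate. After paraformaldehyde fixation and Hoechst stain, imaged at 20x; PNC prevalence scored by image analysis.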
IMPase Li inh – cell-permeable IMPase inhibitors with lithium potentiation | hit rate 0.35% among 210,000 | AID 1457 | CHO-M1 cells, IP1 TR-FRET (IP-One), carbachol + lithium | Potency, µM (highest dose often 59.4 µM), actives largely listed as inhibitors;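 further: IP1 builds up when IMPase is blocked and the TR-FRET signal falls; nearly all actives have a fitted effect of over 50% in size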
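CHO cells stably expressing M1 receptor (2000/well) were cultured 16–30 h, then exposed to compounds with a small lithium addition for 30 min at 37C. IP1 was measured by TR-FRET competition; AC50 from Hill fits.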
Of the large screens only hits and unclear results are named; the others gave an inactive call. An excerpt weighted towards active compounds, which were near 5.3% of everything screened. Unless noted, the call rests on the fitted dose curve; in most records, active means well fitted curve in the direction sought with a large enough effect; inconclusive means small, poorly fitted or top-dose-only effect, or another doubt; inactive means no such curve, though single readings can be large; an effect the other way counts as inactive or inconclusive.

C=CCNc1nnc(Cl)c2ccccc12	HPGD inh inconclusive, PNC inhibitor inconclusive
Nc1cc(S(=O)(=O)N2CCCCC2)ccc1Oc1ccccc1	none (no result: 12-hLO inh, HPGD inh, 15-hLO-2 inh, IMPase inh, PNC inhibitor)
CCCc1ccc(OCC(=O)Nc2sc(C(=O)OCC)c(C)c2C(=O)OCC)cc1	none (no result: 12-hLO inh, HPGD inh, 15-hLO-2 inh, PNC inhibitor, IMPase Li inh)
Cc1ccc(-c2n[nH]c(=O)c3ccccc23)cc1S(=O)(=O)N(C)CCO	HPGD inh 16µM, PNC inhibitor inconclusive
CCOC(=O)N1CCN(c2c(-c3ccc(C)c(C)c3)c(=O)c2=O)CC1	PNC inhibitor -100 (no result: 15-hLO-2 inh)
Cc1cc(C)n(-c2ccc(C(=O)OCC(=O)Nc3ccc(S(=O)(=O)N4CCOCC4)cc3)cc2)n1	PNC inhibitor -87
O=C(O)CCN1C(=O)/C(=C\c2ccc(-c3nc4ccccc4s3)o2)SC1=S	HPGD inh 16µM
CCN1CCN(c2cc(C)c3cc(NC(=S)N4CCCC(C)C4)ccc3n2)CC1 (stereo not drawn)	none (no result: 12-hLO inh, HPGD inh, 15-hLO-2 inh, IMPase inh, PNC inhibitor)
O=C(c1nc2nc(-c3cccs3)cc(C(F)(F)F)n2n1)N1CCN(Cc2ccccc2)CC1	HPGD inh inconclusive (no result: 15-hLO-2 inh)
CCOc1ccc(-n2c(C)nc(O)c2N=Nc2ccccc2)cc1	none (no result: 12-hLO inh, HPGD inh, 15-hLO-2 inh, IMPase inh, PNC inhibitor)
CCOCCCN(Cc1ccco1)C(=O)c1cc2c(=O)[nH]c3ccc(C)cc3c2s1	PNC inhibitor -85.0
O=C(COC(=O)c1cccc([N+](=O)[O-])c1)c1ccc(OCc2ccccc2)cc1	PNC inhibitor -116 (no result: 15-hLO-2 inh, IMPase inh)
COC(=O)CCC/C=C1/SCC(NC(=O)c2ccccc2)C1O (stereo not drawn)	15-hLO-2 inh inconclusive, PNC inhibitor inconclusive
CCC(=O)NC(c1ccccc1OC)c1ccc2cccnc2c1O (stereo not drawn)	PNC inhibitor -100 (no result: 15-hLO-2 inh)
CC1=CS(=O)(=O)CC1Sc1ncn[nH]1 (stereo not drawn)	PNC inhibitor -100 (no result: 15-hLO-2 inh)
CCc1ccc(C(C)NC(=O)/C(C#N)=C\c2cn[nH]c2-c2ccccc2)cc1 (stereo not drawn)	none
CCCCOc1ccc(C(=O)N2CCCCCC2)cc1	HPGD inh 0.79µM
CCNc1ncc2nc(-c3cc(F)cc(F)c3)c(=O)n(CCc3ccccc3)c2n1	none (no result: 12-hLO inh, HPGD inh, IMPase inh, PNC inhibitor)
CC(C)NC(=O)NC(=O)COC(=O)c1ccccc1O	none (no result: 12-hLO inh, HPGD inh, 15-hLO-2 inh, IMPase inh, PNC inhibitor)
Cc1ccc(NC(=S)NC(=O)c2ccc(-c3ccc(Cl)cc3)o2)c(O)c1	PNC inhibitor inconclusive (no result: 15-hLO-2 inh)
O=C(CSc1ncn(-c2ccccc2)n1)Nc1nc2ccccc2s1	HPGD inh 22µM
c1ccc(-c2nc(-c3ccco3)cs2)nc1	PNC inhibitor -100
COc1nc(C)nc2c1sc(=S)n2C	IMPase Li inh 22µM
CCOC(=O)N1CCN(c2c(N3CCN(c4cccc(C)c4C)CC3)c(=O)c2=O)CC1	none
Clc1ccc(SCCCCN2CCNCC2)cc1	none (no result: 15-hLO-2 inh, IMPase inh)
CC(C)(O)C#Cc1ccc(C(=O)N2CCN(c3ccc(Cl)cc3)CC2)cc1	none (no result: 12-hLO inh, HPGD inh, 15-hLO-2 inh, IMPase inh, PNC inhibitor)
CCn1c(=O)n(-c2ccc(Cl)cc2)c(=O)c2c3c(sc21)COC(C)(C)C3	none
NCC(=O)Nc1ccccc1	none (no result: IMPase inh, PNC inhibitor)
CCOC(=O)C1(Cc2ccc(Cl)cc2)CCN(C(=O)c2cscn2)CC1	none (no result: 12-hLO inh, HPGD inh, 15-hLO-2 inh, IMPase inh, PNC inhibitor)
CCCCSc1cnn(-c2ccccc2)c(=O)c1SCCCC	IMPase inh inconclusive, PNC inhibitor -81 (no result: 15-hLO-2 inh)
CN(CC(=O)Nn1cnnc1)S(=O)(=O)c1ccccc1	none
C/C=C/c1ccc(OCCCN2C(=O)NC(C)(C)C2=O)c(OC)c1	PNC inhibitor -125
Fc1ccccc1CSc1nnc(-c2ccccc2)o1	HPGD inh 10µM, PNC inhibitor inconclusive
CC(C)c1ccc(NC(=O)c2cc(S(=O)(=O)NCC3COc4ccccc4O3)ccc2F)cc1 (stereo not drawn)	PNC inhibitor -113 (no result: 15-hLO-2 inh, IMPase inh)
CCC(C)NC(=O)C1c2cc(OC)c(OC)cc2C(=O)N(C)C1c1ccc(OC)cc1 (stereo not drawn)	PNC inhibitor -100.0 (no result: 15-hLO-2 inh)
Brc1ccccc1OCCCN1CCOCC1	PNC inhibitor -100 (no result: 15-hLO-2 inh)
O=C(COC(=O)c1cc(-c2ccccc2Cl)nc2ccccc12)Nc1ncc(C(F)(F)F)cc1Cl	IMPase inh inconclusive, IMPase Li inh 10µM (no result: 15-hLO-2 inh)

Screening data: PubChem BioAssay, National Center for Advancing Translational Sciences (NCATS)
